This note sets out measurements from PubChem BioAssay (EPA / NIEHS).

What all share (details): mRNA level, 48 h; actives raise or lower the signal
Read-out in one assay: CYP3A5 (gene 1577)
Nature of the assay: LTEA_HepaRG_CYP3A5: Life Technologies and Expression Analysis (LTEA) Assay for CYP3A5 using HepaRG (AID 2283493). Put shortly: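 HepaRG cells, plated 48 h then in serum-free induction medium, dosed in duplicate for 48 h with eight half-log concentrations up to 100 uM in 0.5% DMSO. Gene mRNA by Fluidigm TaqMan qRT-PCR, normalized to ACTB, GAPDH, POLR2A.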

Read-out in assay [1]: Fatty Acid-Binding Protein 1 (FABP1), FABP1 (gene 2168)
Nature of the assay: LTEA_HepaRG_FABP1: Life Technologies and Expression Analysis (LTEA) Assay for Fatty Acid-Binding Protein 1 (FABP1) using HepaRG (AID 2283494). The method, boiled down:
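HepaRG, 48 h post-plating switched to serum-free induction medium, then dosed 48 h (duplicate, 8 pts, ≤100 uM, 0.5% DMSO). RNA → Fluidigm TaqMan qRT-PCR, FABP1 normed to ACTB/GAPDH/POLR2A. Bidirectional curve fit vs DMSO.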

Read-out in assay [2]: Cytochrome P450 7A1 (Homo sapiens) (UniProt P22680)
Put plainly: LTEA_HepaRG_CYP7A1: Life Technologies and Expression Analysis (LTEA) Assay for Cytochrome P450 7A1 (CYP7A1) using HepaRG (AID 2283496). The method, boiled down: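 HepaRG cells plated 48 h, then switched to serum-free induction medium and exposed in duplicate for 48 h to 8-point half-log series from 100 uM in 0.5% DMSO. CYP7A1 mRNA by qRT-PCR (TaqMan), normalized to ACTB/GAPDH/POLR2A; bidirectional fit versus DMSO.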

Read-out in assay [3]: Glutathione S-Transferase (GSTA2), GSTA2 (gene 2939)
Nature of the assay: LTEA_HepaRG_GSTA2: Life Technologies and Expression Analysis (LTEA) Assay for Glutathione S-Transferase (GSTA2) using HepaRG (AID 2283497). Put shortly: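 HepaRG, 48 h dosing, 8-pt half-log CRC from 100 uM, 0.5% DMSO vehicle, n=2; RNA → Fluidigm TaqMan qRT-PCR; GSTA2 vs ACTB/GAPDH/POLR2A; gain/loss fit vs DMSO.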

Read-out in assay [4]: growth arrest and DNA damage 45 (GADD45G), GADD45G (gene 10912)
Nature of the assay: LTEA_HepaRG_GADD45G: Life Technologies and Expression Analysis (LTEA) Assay for growth arrest and DNA damage 45 (GADD45G) using HepaRG (AID 2283499). Put shortly: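 Human hepatic HepaRG line treated 48 h with chemicals (eight concentrations, half-log steps from 100 uM); transcript induction or repression of GADD45G scored by qRT-PCR versus DMSO vehicle.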

Read-out in assay [5]: Glutamate-cysteine ligase regulatory (GCLM), GCLM (gene 2730)
Put plainly: LTEA_HepaRG_GCLM: Life Technologies and Expression Analysis (LTEA) Assay for Glutamate-cysteine ligase regulatory (GCLM) using HepaRG (AID 2283500). Put shortly:
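Differentiated HepaRG cells exposed 48 h in serum-free induction medium to eight half-log concentrations up to 100 uM (0.5% DMSO). GCLM mRNA by TaqMan qRT-PCR, normalized to ACTB, GAPDH and POLR2A; bidirectional fit versus DMSO.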

Read-out in assay [6]: Glutathione S-transferase M3 (GSTM3), GSTM3 (gene 2947)
Nature of the assay: LTEA_HepaRG_GSTM3: Life Technologies and Expression Analysis (LTEA) Assay for Glutathione S-transferase M3 (GSTM3) using HepaRG (AID 2283501). Put shortly: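 Changes in GSTM3 expression, an oxidative-stress marker, were scored by bidirectional curve fitting against 0.5% DMSO vehicle. Human HepaRG cultures received chemicals for 48 h in duplicate, highest concentration 100 uM with half-log dilutions.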

Read-out in assay [7]: Heat shock 70 kDa protein 1 (HSPA1A), gene 3303
Nature of the assay: LTEA_HepaRG_HSPA1A: Life Technologies and Expression Analysis (LTEA) Assay for Heat shock 70 kDa protein 1 (HSPA1A) using HepaRG (AID 2283502). The method, boiled down:
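Human HepaRG cells in serum-free induction medium were exposed in duplicate for 48 h to 8 half-log concentrations, highest 100 uM, in 0.5% DMSO. HSPA1A mRNA read by TaqMan qRT-PCR, normalized to ACTB, GAPDH, POLR2A, fitted bidirectionally against DMSO.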

Read-out in assay [8]: Glutamate-cysteine ligase catalytic (GCLC), GCLC (gene 2729)
Put plainly: LTEA_HepaRG_GCLC: Life Technologies and Expression Analysis (LTEA) Assay for Glutamate-cysteine ligase catalytic (GCLC) using HepaRG (AID 2283498). Put shortly: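 Read-out is GCLC transcript level by Fluidigm-based TaqMan qRT-PCR, normalized to three housekeeping genes and fitted in both directions relative to 0.5% DMSO. Human HepaRG cells received chemicals for 48 h, up to 100 uM.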

The source made the active and inactive calls. Rule for the calls: active = hit-call score of the fitted dose curve at least 0.9, where 1 is the maximum; inactive = score below 0.9.

A word on the AC50: it is the concentration giving half of the maximal activity seen. Consider `COc1ccc(-n2nc(C(F)F)cc2-c2ccc(S(C)=O)cc2)cc1` (stereo not drawn), for which the molecule was called inactive (with CYP3A5 (gene 1577); in assay [1]; in assay [2]; in assay [3]; in [4]; in assay [5]). Also, the molecule was called inactive in assay [6]. Besides, the AC50 in assay [7] is 43.5 µM (active).
In the case of `Nc1nc2ncc(CNc3ccc(C(=O)N[C@@H](CCC(=O)O)C(=O)O)cc3)nc2c(=O)[nH]1`, the molecule was classed as inactive (with CYP3A5 (gene 1577); in assay [1]; in assay [2]; in assay [3]; in [4]; in assay [6]). Also, the outcome in assay [7] was inactive.
For `CCn1nc(Cc2ccccc2)cc1C1CCN(C[C@H]2C[C@H](N(C)[C@@H](C(=O)O)C(C)C)C[C@@H]2c2cccc(F)c2)CC1`, the call (with CYP3A5 (gene 1577); in assay [1]; in [6]; in assay [7]) was inactive. The AC50 in assay [2] is 13.4 µM (active); in [3], 50 µM (active); in assay [4], 76.1 µM (active).
As to `CC(C)=CCCC(C)CCO` (stereo not drawn), the molecule was classed as inactive (in the assay with CYP3A5 (gene 1577); in assay [1]; in [2]; in assay [3]; in [4]; in assay [5]). The call in assay [6] and in assay [7] was inactive.
In the case of `CCC(C)(C)C(=O)O[C@H]1C[C@@H](C)C=C2C=C[C@H](C)[C@H](CC[C@@H]3C[C@@H](O)CC(=O)O3)[C@H]21`, in assay [1], the AC50 is 5.7 µM (active). Also, the result in [3], in [4], in assay [6] and in assay [7] was inactive.
With `CCOCCOCCOCCO`, the result (with CYP3A5 (gene 1577); in [1]; in [2]; in assay [3]; in [4]; in [5]) was inactive. For the same molecule, the molecule was classed as inactive in assay [6] and in [7].
In the case of `CNCc1ccc(NC(=O)c2c[nH]c3c2C(=O)CCC3)cc1`, the result (with CYP3A5 (gene 1577); in [1]; in assay [2]; in [3]; in assay [4]; in assay [5]) was inactive. Moreover, the result in assay [6] and in [7] was inactive.
Consider `Cc1ccc(N)cc1O`, for which the outcome (with CYP3A5 (gene 1577); in assay [3]; in assay [4]; in assay [5]; in assay [6]; in assay [7]) was inactive. In addition, the AC50 in assay [1] was 23.1 µM (active); in assay [2] it was 24.4 µM (active).
With `CC(C)c1cccc(C(C)C)c1N1C(=O)c2ccc(O)cc2C1=O`, the result (in the assay with CYP3A5 (gene 1577); in assay [3]; in assay [4]; in [6]; in assay [7]) was inactive. Moreover, the results for the AC50 in assay [1] and in [2] were 77.7 µM (active) and 93.3 µM (active), respectively.
On to `CC(C)=CCC/C(C)=C\CO`, for which the molecule was called inactive in assay [1], in assay [3], in assay [8], in assay [5], in assay [6] and in assay [7].
For `CC[C@H](C)C(=O)O[C@H]1C[C@@H](C)C=C2C=C[C@H](C)[C@H](CC[C@@H]3C[C@@H](O)CC(=O)O3)[C@H]21`, the AC50 in [1] is 13.2 µM (active). Also, the molecule was called inactive in assay [2], in [3], in assay [4], in [5], in assay [6] and in assay [7].
As to `CCCCCCc1ccc(O)cc1O`, the result (in the assay with CYP3A5 (gene 1577); in [1]; in assay [2]; in assay [3]; in assay [4]; in assay [6]) was inactive. The outcome in assay [7] was inactive.
In the case of `On1ccccc1=S`, the outcome (in the assay with CYP3A5 (gene 1577); in assay [1]; in assay [3]; in assay [4]; in [6]; in assay [7]) was inactive.
`CCOc1cccc(-n2cc(C(=O)N3CCN(c4cc(C(=O)O)c5ccccc5c4)CC3)nc2-c2ccc(C)cc2)c1`: the AC50 was 80.5 µM (active) with CYP3A5 (gene 1577); 30.2 µM (active) in [1]; 33.6 µM (active) in [2]; 32.3 µM (active) in assay [3]; 13.1 µM (active) in assay [4]; 11.5 µM (active) in assay [5]. In assay [7], the AC50 was 86.5 µM (active). Further, the call in assay [6] was inactive.
Take `CC(O)CN(CCN(CC(C)O)CC(C)O)CC(C)O` (stereo not drawn): the AC50 with CYP3A5 (gene 1577) is 12.4 µM (active); in [3], 12.5 µM (active). The molecule was classed as inactive in assay [1], in [2], in assay [4], in assay [6] and in assay [7].
Consider `CC(C)=CCC/C(C)=C/CO`, for which the call in assay [1], in [3], in [5] and in [6] was inactive.
As for `CN(C)c1ccc(N=NS(=O)(=O)O)cc1`, the AC50 in [1] is 50 µM (active); in assay [2], 2.51 µM (active). For the same molecule, the molecule was called inactive in assay [3], in assay [8], in assay [4], in [6] and in assay [7].
As to `Nc1ccc(Nc2ccccc2)cc1`, the outcome (with CYP3A5 (gene 1577); in [3]; in assay [4]; in assay [6]; in assay [7]) was inactive. For the same molecule, the AC50 in assay [1] and in assay [2] was 50 µM (active) throughout.
For the molecule `COC(=O)CC(=O)OC`, the molecule was classed as inactive (with CYP3A5 (gene 1577); in assay [3]; in assay [4]; in [5]; in assay [6]; in assay [7]). Besides, the AC50 in assay [1] and in [2] was 50 µM (active) in each case.
For `NC(=O)NO`, the molecule was called inactive in assay [1], in assay [3], in assay [8], in [4], in assay [5] and in assay [6]. The outcome in [7] was inactive.
For the molecule `O=C(O)c1cccc(N(Cc2cccnc2)c2ccc(OC(F)F)c(OC(F)F)c2)c1`, the molecule was called inactive (with CYP3A5 (gene 1577); in assay [3]; in assay [4]; in [5]; in [6]; in assay [7]). Further, the AC50 in [1] was 87 µM (active); in [2], 4.48 µM (active).
On to `CC[C@H]1OC(=O)[C@H](C)[C@@H](O[C@H]2C[C@@](C)(OC)[C@@H](O)[C@H](C)O2)[C@H](C)[C@@H](O[C@@H]2O[C@H](C)C[C@H](N(C)C)[C@H]2O)[C@](C)(O)C[C@@H](C)C(=O)[C@H](C)[C@@H](O)[C@]1(C)O`, for which the outcome (with CYP3A5 (gene 1577); in assay [1]; in assay [2]; in assay [3]; in assay [6]; in assay [7]) was inactive.
Take `CC(C)CC(C)(O)C#CC(C)(O)CC(C)C` (stereo not drawn): the result (with CYP3A5 (gene 1577); in [1]; in [3]; in assay [8]; in assay [4]; in [5]) was inactive. Also, the call in [6] and in [7] was inactive.
`CC(C)CCO`: the molecule was classed as inactive (in the assay with CYP3A5 (gene 1577); in assay [1]; in [3]; in [8]; in assay [4]; in assay [6]). Also, in assay [7], the call was inactive.
Consider `CCCC(=O)OCC`, for which the result (with CYP3A5 (gene 1577); in assay [1]; in [2]; in [3]; in assay [4]; in assay [6]) was inactive. Besides, the molecule was called inactive in [7].
In the case of `Cc1ccc(O)cc1`, the molecule was classed as inactive in assay [1], in assay [3], in assay [8], in assay [4], in [5] and in [6]. Moreover, in assay [7], the molecule was called inactive.
